From PubChem BioAssay (NCI)
Compounds without any hit were thinned out: in the full panel of roughly 83,000, 20% have a hit.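 How to read the values: 0–100, growth inhibition (40 = 60% inhibited); 0, no net growth; -100 to 0, cell death (-40 = 40% of starting cells died; -100 = all dead).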 Unmarked numbers belong to inactive results. Active and inactive are the calls of the source. Rule for the calls: active = growth percent below 10; inactive = the rest.

Tests used:
Assay in all cases: NCI-60 one-dose screen, 48 h (100 = growth as untreated, 0 = no growth, -100 = all killed)
Settings in all cases: 10 µM unless noted
DU-145 prostate = test system: DU-145 prostate
K-562 leukemia = test system: K-562 leukemia
MALME-3M melanoma = test system: MALME-3M melanoma
MDA-MB-231 breast = test system: MDA-MB-231 breast
RXF 393 renal = test system: RXF 393 renal
SF-268 CNS = test system: SF-268 CNS
SF-295 CNS = test system: SF-295 CNS
SF-539 CNS = test system: SF-539 CNS
UACC-257 melanoma = test system: UACC-257 melanoma
M14 melanoma = test system: M14 melanoma

SMILES	growth (DU-145 prostate)	growth (K-562 leukemia)	growth (MALME-3M melanoma)	growth (MDA-MB-231 breast)	growth (RXF 393 renal)	growth (SF-268 CNS)	growth (SF-295 CNS)	growth (SF-539 CNS)	growth (UACC-257 melanoma)	growth (M14 melanoma)
Cc1ccc(S(=O)(=O)C2=C3C(=C(c4ccccc4)c4ccccc43)CN(S(=O)(=O)c3ccc(C)cc3)C2)cc1	68.2%	18%	72%	48.8%	47.1%	45.3%	68.3%	74.1%	91%	70.7%
CCN(CC)CCC(CNc1ccnc2cc(Cl)ccc12)c1ccccc1 (stereo not given)	89.4%	2.5% (active)	-47.1% (active)	43%	-21% (active)	78.3%	-21.4% (active)	-15.2% (active)	-78.2% (active)	-83.9% (active)
COC(=O)C1CCCN1C(=O)[C@@H]1CCCN1C(=O)[C@H](Cc1c[nH]c2ccccc12)NC(=S)Nc1cc(C(F)(F)F)cc(C(F)(F)F)c1 (stereo not given in full)	52.5%	38.3%	81.7%	14.4%	43.7%	51.5%	25.1%	55.4%	62.4%	60.9%
C=CCn1cc(-c2nc3ccccc3s2)c2cc(-c3ccc4c5c(cccc35)C(=O)N(CCN3CCNCC3)C4=O)ccc21	101%	-51.9% (active)	55.2%	60.5%	93.2%	89.9%	101%	91.1%	102%	82%
CN(CCCCN(C[C@H]1Cc2ncccc2CN1)[C@H]1CCCc2cccnc21)C1CCC(F)(F)CC1	97.9%	72.3%	153%	65.7%	89.9%	87.8%	96.5%	99.2%	89.2%	101%
O=C(/C=C/c1cc(-c2ccc3c(c2)OCO3)n[nH]1)c1ccc2c(c1)OCO2	104%	82.6%	106%	92.4%	94.4%	93.3%	97%	–	96.1%	99.6%
Cc1cc(C(C)(C)C)ccc1S	116%	99.8%	113%	115%	103%	102%	102%	–	108%	112%
Cc1ccc2nc(-c3cc4c([nH]c5ccccc54)c(-c4ccc(F)c(F)c4)n3)[nH]c2c1	80.8%	65.9%	120%	60.8%	88.5%	95.4%	88.7%	89.5%	104%	83.5%
CN1CCN(CCCOc2ccc3nc(Nc4ccc(Cl)c(C(F)(F)F)c4)ccc3c2)CC1	54.1%	-28.2% (active)	55.9%	-12.9% (active)	58.8%	59.7%	56%	47%	–	-11.6% (active)
O=C1c2c(c3c4ccccc4n(CCCCCCBr)c3c3[nH]c4ccccc4c23)C(=O)N1O	22.6%	8.97% (active)	-20% (active)	-13.8% (active)	29.1%	24.7%	4.87% (active)	-6% (active)	–	15.5%
CCN(CC)CCC(CNc1ccnc2cc(Cl)ccc12)c1ccc(Cl)cc1 (stereo not given)	67.7%	-53.9% (active)	-83.1% (active)	-32.1% (active)	-90.4% (active)	-8.09% (active)	-75.4% (active)	-78.2% (active)	-79.4% (active)	-80.2% (active)
COc1cc(Cn2cc3c(c2)-c2oncc2CC3)cc(OC)c1OC	-11% (active)	12%	56.5%	28.9%	46.1%	18.4%	-3.52% (active)	–	81.2%	10.7%
C=CCn1c2ccccc2c2c3c(c4c5ccccc5n(CC=C)c4c21)C(=O)N(O)C3=O	24.9%	27.3%	96.1%	39.4%	42.2%	33.7%	16.2%	2.86% (active)	–	17.2%
CC(=O)OC[C@]12CC[C@H]3[C@@H](C[C@H]4O[C@]45CC=CC(=O)[C@]35C)[C@]1(O)CC[C@@]2(O)[C@@](C)(O)C1CC(C)=C(C)C(=O)O1 (stereo not given in full)	7.44% (active)	5.58% (active)	-58.4% (active)	-14.7% (active)	-62.8% (active)	-49.5% (active)	-11.9% (active)	-42.7% (active)	13.7%	2.6% (active)
O=[N+]([O-])c1cc(S(=O)(=O)Oc2ccccc2)ccc1Cl	-81% (active)	1.22% (active)	-68.8% (active)	40.7%	35%	24.2%	28.7%	–	45.4%	-21.5% (active)
CCCCCCCC[C@@H](O)CC(=O)N[C@@H](CC(N)=O)C(=O)N[C@@H](CCC(N)=O)C(=O)N[C@@H](CC(=O)c1cc(C)cc(O)c1C(=O)c1c(O)cccc1O)CC(C)C	54%	23.8%	51.3%	12.1%	-49.5% (active)	9.65% (active)	21%	-5.78% (active)	14.9%	-12.3% (active)
Brc1cccc(-c2cc(-c3ccc4nccnc4c3)[nH]n2)c1	17.7% [25 µM]	11.9% [25 µM]	59.2% [25 µM]	28.3% [25 µM]	-12.8% [25 µM] (active)	41.1% [25 µM]	7.1% [25 µM] (active)	-35.2% [25 µM] (active)	91.2% [25 µM]	23.5% [25 µM]
COc1ccc(C(=O)n2nc(/C=C/c3ccc(O)c(OC)c3)cc2/C=C/c2ccc(O)c(OC)c2)cc1	16.6%	-6.97% (active)	3.93% (active)	12.5%	-54.8% (active)	6.45% (active)	6.61% (active)	-24.4% (active)	0.119% (active)	-15.1% (active)
CCOc1cc2c(Cl)ncnc2c(OCC)c1OCC	-56.1% (active)	19.5%	83.8%	77.7%	-5.68% (active)	33.9%	96.1%	92.5%	-17% (active)	73.7%
COC(OC)c1ccccc1	110%	108%	99.7%	97%	101%	104%	112%	102%	92.2%	101%
C=C[C@@H]1C[C@@H]2Cc3cc(Cl)ccc3N1O2	111%	95.4%	88%	99.3%	104%	106%	100%	105%	99.2%	97.9%
C=C1C(=O)O[C@H]2[C@H]1CC/C(Cn1cc(-c3cccc(Cl)c3)nn1)=C\CC[C@@]1(C)O[C@@H]21	-99.4% (active)	0.665% (active)	-77.3% (active)	-54.1% (active)	-88.4% (active)	-47.9% (active)	72.4%	-76.7% (active)	–	-56.4% (active)
CCN(CC)c1ccc(N=O)cc1	80.9%	23.5%	71.1%	47.4%	72.5%	59.1%	92.7%	77.2%	33.2%	75.3%
Cc1ccc(-c2csc(NC(=O)CCCCl)n2)cc1	99.9%	74.6%	94%	95.8%	105%	85.8%	83.5%	96.3%	103%	103%
CCN(CC)c1ccc(CNc2ccnc3ccccc23)cc1	70%	9.95% (active)	49.5%	70.2%	71.7%	82.3%	51.4%	69.7%	36.2%	56.2%
S=C1CC(=S)NC(=S)N1	108%	119%	121%	106%	107%	102%	116%	–	105%	103%
COc1ccc2[nH]c(=O)c(/C=N/Nc3nc(-c4ccccc4)cs3)c(O)c2c1	63.7%	71.3%	84.5%	57.5%	97.1%	56.4%	69.3%	84.1%	98.8%	75.2%
COc1cc(C2CC(c3ccc4c(c3)OCO4)=NN2C=O)cc(OC)c1OC (stereo not given)	31.7%	17.6%	-3.87% (active)	68%	45.7%	44.8%	-1.84% (active)	–	65.3%	26.7%
